# Whole data set: some 35,000 sequences, median “fluorescence intensity (a.u.)” near 10,000, cut for the highest 2% near 52,000. The list comes from a sample in which the highest values are over-represented; it also holds similar and randomly drawn sequences.
# Target: T1, OsWOX13 (Oryza sativa, UniProt Q5QMM3 1-267)
# T1 sequence: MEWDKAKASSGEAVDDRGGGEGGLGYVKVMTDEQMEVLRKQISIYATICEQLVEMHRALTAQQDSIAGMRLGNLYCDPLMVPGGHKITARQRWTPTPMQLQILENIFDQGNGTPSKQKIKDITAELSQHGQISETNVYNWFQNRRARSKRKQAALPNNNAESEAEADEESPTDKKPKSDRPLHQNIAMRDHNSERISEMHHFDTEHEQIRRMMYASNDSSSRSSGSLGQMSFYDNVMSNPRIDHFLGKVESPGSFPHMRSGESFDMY
# Assay: protein-binding microarray (RPBM); PBS, 2% BSA, 51.3 ng/ul salmon testes DNA, 50 uM zinc acetate, 200 nM TF, 25 C, 1 h; high values mean tight binding
# Conditions: protein: recombinant; tags: N-terminal polyhistidine and DsRed monomer fusion (pET32a); label: CyDye5-dUTP incorporated in the synthesized complementary strand; 3' TTTTT single-stranded linker to array surface; dsDNA, one strand shown
# Method in brief: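 Using Ni–NTA, transcription factors fused N-terminally to polyhistidine and DsRed were purified after expression in E. coli BL21-CodonPlus. These were incubated at 200 nM with a blocked, double-stranded custom Agilent array for 1 h at 25 °C in a buffer containing 50 µM zinc acetate, and the array was washed. The binding signal is per-feature fluorescence intensity (arbitrary units) on an Axon 4000B scanner.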
row,Sequence,binding signal
1,GCATCGGAATTTTGGATGTGATTGCCTGCATCGGATGGATCGGAGTCACCTAGTGCAG,18200 fluorescence intensity (a.u.)
2,TGGAGGGATTTGATTTGGAAAGGATTTGGATTCGGGATTGCGGAGTCACCTAGTGCAG,3870 fluorescence intensity (a.u.)
3,AGTTAATTAATTAATTAGCTACGTACTCTTGTGCCTCTGTCGGAGTCACCTAGTGCAG,54900 fluorescence intensity (a.u.)
4,GGGGATAATTTTGTAGCTCGATGACAAGTTGATTTGGTGTCGGAGTCACCTAGTGCAG,19200 fluorescence intensity (a.u.)
5,CTCCACTAATTACTCCACCCAACCATTGGATTCAATGGGCCGGAGTCACCTAGTGCAG,21700 fluorescence intensity (a.u.)
6,TTTATAATTAGTATCAAAACATCCGATATGATAGTTACTTCGGAGTCACCTAGTGCAG,17100 fluorescence intensity (a.u.)
7,CCTTAATTAATTAATTTCTAGATCTCAAGAGGGCAACAGACGGAGTCACCTAGTGCAG,57200 fluorescence intensity (a.u.)
8,GTAATTGACAACTGACAACCGACAGTTATTGACTCATTCCCGGAGTCACCTAGTGCAG,54900 fluorescence intensity (a.u.)
9,CATAATTGCACGATCATTGATTTTGGAACATTCTGAGGCTCGGAGTCACCTAGTGCAG,57100 fluorescence intensity (a.u.)
10,ATGAAGAAACTGTTGGTGATTTGACAAGTAGGCTTGGTTCCGGAGTCACCTAGTGCAG,6530 fluorescence intensity (a.u.)
11,CGTAGATTTGACCGAACAAATTGTACAGTAATGTACTAGGCGGAGTCACCTAGTGCAG,20100 fluorescence intensity (a.u.)
12,ATTACTATGATTACTATAATGTACCCTCAAAGCGTGTAGACGGAGTCACCTAGTGCAG,7510 fluorescence intensity (a.u.)
13,TTAATTGATTTGGAAATCCTCTAGTTATCTGGATTAGTTTCGGAGTCACCTAGTGCAG,37300 fluorescence intensity (a.u.)
14,CGGAATTAATCTGATTATGTGAGTGAATTGGCATTTTGAACGGAGTCACCTAGTGCAG,30700 fluorescence intensity (a.u.)
15,CATTGAATGTTTGGACACTAATTATAAATATTAAACGTAGCGGAGTCACCTAGTGCAG,9090 fluorescence intensity (a.u.)
16,CCTAATTGCGTCATGATTTGACAATGTAGTGCTACAGTAACGGAGTCACCTAGTGCAG,50800 fluorescence intensity (a.u.)
17,ATATTGATGTTAATGAATCTAAATAGATATATATGTCTAGCGGAGTCACCTAGTGCAG,5520 fluorescence intensity (a.u.)
18,TTGTATAAATTGGCTATTAGATTGGCTATAGATTAATTGGCGGAGTCACCTAGTGCAG,58900 fluorescence intensity (a.u.)
19,CATCAATCATGATTGAAGATGATTCAAGGTTGAGAGGACCCGGAGTCACCTAGTGCAG,53900 fluorescence intensity (a.u.)
20,TGGAATGATGGATAAAGTCCAAGTTTGACCTGAGTCAAAGCGGAGTCACCTAGTGCAG,6270 fluorescence intensity (a.u.)
21,TTAATAATTATTGTAAAATTTAATTTATATTTATTTGAATCGGAGTCACCTAGTGCAG,22600 fluorescence intensity (a.u.)
22,CGGTTAGATTACATTGGTACCTCATGATATCTCGTACCTCCGGAGTCACCTAGTGCAG,4680 fluorescence intensity (a.u.)
23,GCTTGATTGCCACACAAATTTTGACAATACGACCCTTTACCGGAGTCACCTAGTGCAG,42900 fluorescence intensity (a.u.)

row,Sequence,binding signal
1,TACTCTTAGATTGAACAGGCTTCTGGCTCAAAACTTTTGACGGAGTCACCTAGTGCAG,8550 fluorescence intensity (a.u.)
2,TCGCTTTGATTGACACTAAGAACCTCGCTGCGCATCTCGTCGGAGTCACCTAGTGCAG,58600 fluorescence intensity (a.u.)
3,AAATATTATAATTGATTGTCGATGAAACATCGGGTTGTACCGGAGTCACCTAGTGCAG,46200 fluorescence intensity (a.u.)
4,TGTTGGTGCTGTGATTAATTGGTAATCTGCTTTTACAAGCCGGAGTCACCTAGTGCAG,19800 fluorescence intensity (a.u.)
5,CACTTAACTGAACACTTACTTCTCGGTGACAAGTGAAATGCGGAGTCACCTAGTGCAG,10800 fluorescence intensity (a.u.)
6,TCAAAATTGGAAGTTTGATTGAAATTGGAACGATGTGACGCGGAGTCACCTAGTGCAG,61400 fluorescence intensity (a.u.)
7,CTATATCTTGATGCTTTGTTGATTAGTACCATGGATTGGCCGGAGTCACCTAGTGCAG,6900 fluorescence intensity (a.u.)
8,TGATGATTAGTCGATTACTGTTTTCCTATAGCCATCGTTACGGAGTCACCTAGTGCAG,30100 fluorescence intensity (a.u.)
9,TGGAATTGATTATGATGCTGTTTCCTTCATGGGAGCTCTACGGAGTCACCTAGTGCAG,31900 fluorescence intensity (a.u.)
10,ATGATGAGATTGAGGTTGATATAGATAGCTTTGATGTTGACGGAGTCACCTAGTGCAG,23200 fluorescence intensity (a.u.)
11,TCGATTGACTGCATCTTTTCCTGAAAGTGAACATGCAGTGCGGAGTCACCTAGTGCAG,32500 fluorescence intensity (a.u.)
12,TTCATTAATTGATTATTACTAGTAGGGATGGTTGGTTCAACGGAGTCACCTAGTGCAG,30700 fluorescence intensity (a.u.)
13,AATTGAGACTTCGGTAAAACTTAAGGGACTAAATTAACTACGGAGTCACCTAGTGCAG,52700 fluorescence intensity (a.u.)
14,ATGTGTATGATGTGTTTGTTTATGTGTGGACTTTATAATACGGAGTCACCTAGTGCAG,3210 fluorescence intensity (a.u.)
15,GAGTTGATTTGCGTTGTCTCTCCGTCTCTTTCTTATTAATCGGAGTCACCTAGTGCAG,20800 fluorescence intensity (a.u.)
16,ATCCATGTAAATTAACTCATCCAATGTGACAGCACGACGCCGGAGTCACCTAGTGCAG,8800 fluorescence intensity (a.u.)
17,GTGATTGGCGCGATCCGTGCGCTTGCCGTCTTGCCGGCGTCGGAGTCACCTAGTGCAG,30100 fluorescence intensity (a.u.)
18,GCTCTATCACAAAATAAACTAGAGTTATGAAGCTGGATTTCGGAGTCACCTAGTGCAG,4850 fluorescence intensity (a.u.)
19,AAATGATTGAATCCTAGAAACTCTGACCTATACAAGTGGTCGGAGTCACCTAGTGCAG,60500 fluorescence intensity (a.u.)
20,TACTACTAATTATATGCCGATTGAGAGTGTTGTAGCGTCACGGAGTCACCTAGTGCAG,17700 fluorescence intensity (a.u.)
21,AATTTAATCTTTAATTAATTTATTTCTCGCCTCTCTTAACCGGAGTCACCTAGTGCAG,4610 fluorescence intensity (a.u.)
22,AATCAATCAATTAGTTAGAGATCAAGTTATTAGTGTCCAACGGAGTCACCTAGTGCAG,31100 fluorescence intensity (a.u.)
23,GTCTTCAAATTATATTAGTTATAACTATAGTTCACACAATCGGAGTCACCTAGTGCAG,4610 fluorescence intensity (a.u.)
